Most compounds without a hit are left out; they make up all but 3.7% or so of the library.
TCR act = Activators of T cell receptors: qHTS campaign; Potency, µM (doses to about 9.22 µM), for inactives: at the highest dose activation of IL-2 secretion, hits mostly activators; AID 504894, 2011; primary human leukocytes, anti-CD3, IL-2 HTRF, 48 h; 330,000 tested, under 10 active; also: % of control where 0% means no effect
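IL-2 release read by HTRF sandwich (Eu cryptate donor, d2 acceptor, 665 nm emission) after 48 hr exposure of primary human leukocytes to compound together with anti-CD3 beads in the absence of co-stimulatory signals.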
Nrf2 block = Nrf2 qHTS screen for inhibitors | A549 ARE-Fluc reporter, luciferase luminescence, 18-24 h | Potency, µM (highest dose often 46 µM), without a hit: top-dose activity change, negative = inhibition, hits mostly inhibitors | hit rate 2.1% among 360,000 | AID 504444, 2011; also: potency is read from the fitted curve at half-maximal effect; % is scaled to controls: 0 for no effect and ±100 for the full control effect; nearly all actives have a fitted effect of over 60% in size
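A549 ARE_Fluc cells (5000/well, 5% FBS OPTI-MEM) pre-incubated 2 h, then treated with compounds 18-24 h at 37C/5% CO2 in concentration-response. CellTiter-Fluor viability read first; BugLite luciferase luminescence after 15 min at room temperature gives Nrf2 activity.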
ClpP mod = qHTS Assay for Activators of ClpP | hit rate 1.9% among 340,000 | ATP-dependent Clp protease proteolytic subunit (Bacillus subtilis (strain 168)), P80244 | Potency, µM (series often up to 57.5 µM), for inactives: at the top dose activity change, negative = active | AID 651965, 2013 | purified B. subtilis ClpP, FRET peptide cleavage, 20 min; active = well fitted falling curve with a large enough effect; inconclusive = small, poorly fitted or top-dose-only effect; inactive = no such curve, though single readings can be large or run the other way; also: potency is read from the fitted curve at half-maximal effect; the source files actives as falling curves though it sought activators and does not explain the sign; nearly all actives have a fitted effect of over 65% in size
Target sequence (P80244 whole entry, looked up): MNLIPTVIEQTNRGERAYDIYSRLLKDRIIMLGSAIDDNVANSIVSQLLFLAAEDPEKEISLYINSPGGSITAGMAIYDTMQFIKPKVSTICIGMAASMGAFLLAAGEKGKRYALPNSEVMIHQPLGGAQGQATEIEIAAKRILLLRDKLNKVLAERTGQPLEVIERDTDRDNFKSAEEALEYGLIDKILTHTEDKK
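Buffer: 100 mM Tris/HCl pH8, 100 mM KCl, 0.05% low protease BSA, 2.5% glycerol, 0.01% Tween-20. ClpP 10 microg/mL final; 20 min RT; delta FRET normalized to ADEP and DMSO controls.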
miR-21 reporter = qHTS Assay for Modulators of miRNAs and/orActivators of miR-21. HeLa miR-21 FLuc reporter, luciferase, 48 h. Potency, µM (titrated, usually from 38.3 µM), without a hit: at the top dose activity change, positive = activation, actives largely listed as activators. 340,000 tested, under 10 active. AID 2288, 2010;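 also: % of control where 0% means no effect; miR-21 action dims this reporter so a rising signal means less miR-21 action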
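Luminescence from a firefly luciferase reporter carrying a miR-21 binding site downstream, stably expressed under a CMV promoter in HeLa cells that make miR-21 endogenously, reports miRNA modulation after 48 h compound exposure up to approximately 40uM final.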
Nrf2 activator = qHTS of Nrf2 Activators; AREc32 ARE-luciferase reporter (MCF7-derived line), luminescence, 24 h; Potency, µM (top dose mostly 46.1 µM), for the others: at the top dose activation, most hits filed as activators; hit rate 0.31% among 410,000; AID 624171, 2012; also: potency is read from the fitted curve at half-maximal effect; % of control where 0% means no effect; nearly all actives have a fitted effect of over 65% in size
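AREc32_Fluc, 1000 cells/well, OPTI-MEM + 5% FBS, o/n 37 deg C 5% CO2; 23 nL cpd by pin tool, 24 hr; Steady-Glo 30 min RT, luminescence.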
A549 tox-1 = Nrf2 qHTS screen for inhibitors: counterscreen for cytotoxicity. A549 ARE-Fluc cells, CellTiter-Fluor viability, 18-24 h. Potency, µM (top dose mostly 46 µM), without a hit: at the highest dose activity change, negative = cytotoxicity, most hits filed as inhibitors. hit rate 0.16% among 390,000; also: potency is read from the fitted curve at half-maximal effect; % is scaled to controls: 0 for no effect and ±100 for the full control effect
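A549 ARE_Fluc cells in 5% FBS OPTI-MEM were exposed to compounds in concentration-response for 18-24 h at 37 deg C. Viability was read by CellTiter-Fluor fluorescence (Ex 405/Em 525) after 30 min, before the luciferase read.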
FLuc counter 3 = Nrf2 qHTS screen for inhibitors: Purified Fluc Biochemical Counterscreen for Hit Validation; shares compounds with Nrf2 block; purified firefly luciferase, luminescence inhibition; hit rate 4% among 1,400; Potency, µM (highest dose often 57.5 µM), inactives show at the top dose activity change, negative = inhibition, usual class: inhibitors; AID 720522, 2013; also: potency is read from the fitted curve at half-maximal effect; % is scaled to controls: 0 for no effect and ±100 for the full control effect; nearly all actives have a fitted effect of over 65% in size
Target sequence (P08659 whole entry, looked up): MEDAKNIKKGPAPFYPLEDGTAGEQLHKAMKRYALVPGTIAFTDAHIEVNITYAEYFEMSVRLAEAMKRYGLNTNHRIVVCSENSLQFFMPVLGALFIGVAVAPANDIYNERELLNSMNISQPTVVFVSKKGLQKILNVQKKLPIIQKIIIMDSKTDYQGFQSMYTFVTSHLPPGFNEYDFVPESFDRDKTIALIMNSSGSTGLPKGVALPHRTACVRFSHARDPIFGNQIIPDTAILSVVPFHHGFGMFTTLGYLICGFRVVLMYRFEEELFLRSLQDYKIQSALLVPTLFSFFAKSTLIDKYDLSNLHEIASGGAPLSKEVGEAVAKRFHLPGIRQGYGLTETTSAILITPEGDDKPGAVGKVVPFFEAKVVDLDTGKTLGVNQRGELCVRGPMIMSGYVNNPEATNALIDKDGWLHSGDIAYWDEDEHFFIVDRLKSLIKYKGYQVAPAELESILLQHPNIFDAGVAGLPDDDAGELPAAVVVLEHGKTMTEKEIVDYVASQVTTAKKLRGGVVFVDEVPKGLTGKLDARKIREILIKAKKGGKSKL
A549 tox-2 = Nrf2 qHTS screen for inhibitors: A549 ARE-Fluc Cytotoxicity Counterscreen for Hit Validation; A549 ARE-Fluc cells, cytotoxicity counterscreen; shares compounds with Nrf2 block; hit rate 2% among 1,400; Potency, µM (series often up to 46.1 µM), without a hit: top-dose activity change, negative = cytotoxicity, usual class: inhibitors;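 also: potency is read from the fitted curve at half-maximal effect; cells exposed to compounds for 18 to 24 hours; % is scaled to controls: 0 for no effect and ±100 for the full control effect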
Nrf2 ARE inh = Nrf2 qHTS screen for inhibitors: Nrf2 A549 ARE-Fluc Confirmation Assay for Hit Validation; shares compounds with Nrf2 block; A549 ARE-firefly luciferase reporter, luminescence; Potency, µM (top dose mostly 46.1 µM), for inactives: at the top dose activity change, negative = inhibition, most hits filed as inhibitors; hit rate 74% among 1,400; AID 720524, 2013; also: potency is read from the fitted curve at half-maximal effect; % is scaled to controls: 0 for no effect and ±100 for the full control effect; nearly all actives have a fitted effect of over 65% in size
The depositor's hits bear a star; ? = inconclusive; . = no result given; [ ] = another dose, or the depositor's remark. Unless noted, calls follow the shape of the dose curve; as a rule, active = well fitted curve in the direction sought with a large enough effect; inconclusive = small, poorly fitted or top-dose-only effect, or another doubt; inactive = no such curve, though single readings can be large; an effect the other way counts as inactive or inconclusive.

SMILES | TCR act | Nrf2 block | ClpP mod | miR-21 reporter | Nrf2 activator | A549 tox-1 | FLuc counter 3 | A549 tox-2 | Nrf2 ARE inh
CCOc1ccc(CNS(=O)(=O)c2ccc3c(c2)CCCN3C(C)=O)cc1 | . | . | 1% | 2% | 4% | 4% | . | . | .
Cc1ccc(OCC(=O)NCCCNC(=O)c2cccnc2)cc1 | -3% | 1.8µM* | . | 4% | 0% | 0% | 1% | 2% | 6%
CC(=O)OCC(=O)[C@@]1(O)CC[C@H]2[C@@H]3CCC4=CC(=O)C=C[C@]4(C)[C@@]3(Cl)[C@@H](Cl)C[C@@]21C | 3% | 8.2µM* | 1% | -24% | -1% | ? | 2% | -6% | 1.3µM*
N=c1c2c(n(Cc3ccccc3)c3c1CCC3)CCC2 | 0% | 1.5µM* | -2% | ? | -1% | ? | -1% | -4% | ?
O=C(Nc1nc(-c2ccc(S(=O)(=O)N3CCCCCC3)cc2)cs1)c1ccccc1 | 16% | 2.9µM* | -13% | 27% | 0% | . | 0% | 8% | 4.1µM*
CN(c1ccccc1)S(=O)(=O)c1ccc(Cl)c(C(=O)Nc2ccncc2)c1 | -5% | 8.2µM* | -1% | . | 10% | 1% | 1% | 1% | ?
CCc1nc(NCC2CCCO2)c(C#N)c2c1COC(C)(C)C2 (centres undefined) | 0%[46.1 µM] | -5% | 13% | -14% | 0% | 1% | . | . | .
CCc1cccc(C)c1NC(=O)CSc1nc2ccc(N3C(=O)c4ccccc4C3=O)cc2s1 | 7% | ? | -2% | -2% | 0% | -6% | . | . | .
COc1ccc(OC)c(/C=C/c2c3ccccc3cc[n+]2C)c1 | . | . | -6% | . | . | . | . | . | .
Cc1ccc2oc(-c3cccc(NC(=O)c4cccc5c(Cl)cccc45)c3)nc2c1 | . | 19% | -19% | -13% | 7% | -2% | . | . | .
CCC(C(=O)OCC(=O)C1(O)CCC2C3CCC4=CC(=O)CCC4(C)C3C(O)CC21C)C(C)C (centres undefined) | -14% | 1.2µM* | -1% | . | 0% | -3% | -1% | -29% | .
Cc1oc(-c2ccccc2F)nc1CSCC(=O)N1CCN(c2ccccc2)CC1 | . | 7.3µM* | -1% | 24% | 0% | -22% | 2% | -8% | 12µM*
COc1cc(C)c(Br)cc1S(=O)(=O)NCc1ccncc1 | -23% | 3.3µM* | . | 15% | 0% | -6% | 1% | 5% | -32%
Cc1cccc(N2CCN(C(=O)c3ccc(NC(=O)CC4SC(N5CCCC5)=NC4=O)cc3)CC2)c1C (centres undefined) | 1% | ? | 0% | . | 4% | 2% | . | . | .
CC(Sc1nc2ccccc2c(=O)n1C)C(=O)Nc1ccc2c(c1)OCCO2 (centres undefined) | 0% | 5.2µM* | 1% | . | 0% | -13% | -1% | 3% | ?
Nc1ccccc1-c1ccc(Cl)cc1 | 3% | 0% | -1% | . | 5% | 2% | . | . | .
Cc1ccc(S(=O)(=O)NCc2ccncc2)c(C)c1C | 4% | 1.5µM* | . | 1% | 0%[9.22 µM] | -6% | 0% | -7% | 6.5µM*
COc1ccc(S(=O)(=O)N2CCN(CCOc3ccc(Br)cc3)CC2)cc1OC | 0% | 5.8µM* | -2% | . | 4% | -16% | -11% | ? | 7.3µM*
CC(=O)OCC(=O)[C@@]1(O)CC[C@H]2[C@@H]3CCC4=CC(=O)C=C[C@]4(C)[C@H]3[C@@H](O)C[C@@]21C | -2% | 0.052µM* | 2% | -29% | 0% | -8% | 0% | -6% | 0.041µM*
COc1ccc(C(=O)NC(c2ccccc2Cl)c2cc(Cl)c3cccnc3c2O)cc1 (centres undefined) | . | 4.1µM* | 2% | ? | -1% | ? | -1% | -27% | 4.6µM*
COCCNC(=O)c1cc2c(c(-c3cccc(-c4cc5ccccc5o4)c3)n1)[C@@H](CCO)N(S(=O)C(C)(C)C)C2 (some centres undefined) | . | . | -13% | . | 8% | . | . | . | .
N#Cc1ccc(NC(=O)COc2ccccc2C(=O)Nc2ccccc2)cc1 | . | . | -9% | . | . | . | . | . | .
O=C(NCc1ccccc1)C1=C[C@@H](c2csc3ccccc23)C[C@@H](OCc2ccc(CO)cc2)O1 | -37% | 6.5µM* | -7% | ? | 0% | ? | 1% | -26% | 18µM*
Cc1ccccc1-n1ncc2c(SCC(=O)NC3CCCC3)ncnc21 | 0% | 8.2µM* | . | 11% | 0% | -20% | 0% | -4% | 15µM*
O=C(O)c1ccc2c(c1)C(=O)N(NC(=O)c1ccccc1)C2=O | 3% | 20% | 1% | -37% | 3% | 2% | . | . | .
SMILES | TCR act | Nrf2 block | ClpP mod | miR-21 reporter | Nrf2 activator | A549 tox-1 | FLuc counter 3 | A549 tox-2 | Nrf2 ARE inh
COc1ccc(OC)c(C2=CC(=O)C[C@H](c3ccc4c(c3)OCO4)C2)c1 | -11% | -24% | -17% | . | 0% | 1% | . | . | .
CC(C)[N+](C)(CCOC(=O)C1c2ccccc2Oc2ccccc21)C(C)C | 11% | 5.2µM* | 1% | -4% | 0% | 9% | -1% | -9% | 4.6µM*
CC1CC(C)(C)CC2(C1)NC(=O)N(CC(=O)N1CCN(S(=O)(=O)c3ccc(F)c(F)c3F)CC1)C2=O (centres undefined) | -1% | 2% | 0% | . | 1% | -8% | . | . | .
CC(CNC(=O)c1cc2ccccn2n1)c1ccccc1 (centres undefined) | . | ? | ? | -39% | 5% | 12% | . | . | .
CCc1ccc(NC(=O)c2ccc(F)c(S(=O)(=O)NCCc3ccc(OC)c(OC)c3)c2)cc1 | . | . | -7% | 27% | -1% | -14% | . | . | .
CC12C=CC(=O)C=C1CCC1C2C(O)CC2(C)C1CCC2(O)C(=O)CO (centres undefined) | 7% | 0.058µM* | 0% | . | -1% | -1% | 4% | -3% | 0.1µM*

Bioassay records from PubChem.
